# p53 PUMA act: mutant p53 pathway reactivation; SW480 PUMA-promoter luciferase; 1.5% of 28,000 active; AID 624151; activation, % at 9.98 µM; in the data active = activation above about 52%; inconclusive = no clear call, values can overlap the other calls
# NOMO-1 viab: STK33 inhibitor candidate reducing NOMO-1 cell viability. NOMO-1 AML viability, CellTiter-Glo luminescence, 72 h. inhibition, % (test concentration not listed). 7.5% of 37,000 active. AID 2330; in the data active = inhibition above about 80%; inconclusive = no clear call, values can overlap the other calls
# STK33 inh: human STK33 kinase inhibition; Q9BYT3; ADP-Glo luminescence, MBP substrate; inhibition, % at 12.5 µM; 0.44% of 27,000 active; in the data active = inhibition above about 20%; inconclusive = no clear call, values can overlap the other calls
# Target sequence (Q9BYT3 whole entry, looked up): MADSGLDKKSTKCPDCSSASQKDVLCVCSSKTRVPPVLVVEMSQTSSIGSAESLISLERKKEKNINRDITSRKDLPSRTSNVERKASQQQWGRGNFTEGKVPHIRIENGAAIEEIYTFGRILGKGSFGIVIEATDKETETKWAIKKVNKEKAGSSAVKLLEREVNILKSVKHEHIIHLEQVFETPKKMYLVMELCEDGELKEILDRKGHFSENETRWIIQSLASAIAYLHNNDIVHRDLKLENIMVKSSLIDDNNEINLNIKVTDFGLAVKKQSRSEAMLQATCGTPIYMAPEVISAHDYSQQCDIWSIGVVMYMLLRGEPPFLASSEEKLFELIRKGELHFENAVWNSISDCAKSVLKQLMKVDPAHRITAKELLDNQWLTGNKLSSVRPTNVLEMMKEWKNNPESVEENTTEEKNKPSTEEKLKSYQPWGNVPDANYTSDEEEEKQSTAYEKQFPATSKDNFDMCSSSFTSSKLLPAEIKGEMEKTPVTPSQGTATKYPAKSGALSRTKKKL
# MITF inhib: blocks MITF activity; inhibition, % (concentration not given with the values); 0.28% of 37,000 active; TRPM1 promoter luciferase, luminescence, 24 h; in the data active = inhibition above about 85%; inconclusive = no clear call, values can overlap the other calls; inactive = below about 68%;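 note: human melanocyte line stably carrying TRPM1 promoter luciferase reporter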
# * = called active by the depositor; ? = inconclusive; . = no result given. The full list was thinned out, with hits kept by preference.
SMILES,p53 PUMA act,NOMO-1 viab,STK33 inh,MITF inhib
N#CC(=C(/N)Sc1ccccc1N)/C(C#N)=C(\N)Sc1ccccc1N,-46,94*,5,35
COc1ccc(S(=O)(=O)N(C)C[C@@H]2Oc3ccc(NC(=O)Nc4ccc(C(F)(F)F)cc4)cc3C(=O)N([C@@H](C)CO)C[C@H]2C)cc1,.,48,.,-9
CCn1c(SCC(=O)N2c3ccccc3Sc3ccccc32)nnc1-c1cc(OC)cc(OC)c1,-6,11,6,13
COC(=O)C(C(C)c1c[nH]c2ccccc12)[N+](=O)[O-] (configuration not stated),-24,23,5,5
O=C1NC(=O)C(c2c[nH]c3ccccc23)=C1c1c[nH]c2ccccc12,-3,.,.,.
Cc1ccc(N(CC(=O)Nc2c(C)cc(C)cc2C)S(C)(=O)=O)cc1,-8,7,-6,4
Nc1cc(N)nc(SCC(=O)Nc2ccc3ccccc3c2)n1,-4,5,-2,-22
Cn1c(SCC(=O)NCCO)nc2ccccc2c1=O,-8,-12,2,-19
C[C@@H]1CN([C@@H](C)CO)C(=O)c2cc(NS(=O)(=O)c3ccc(Cl)cc3)ccc2O[C@H]1CN(C)Cc1ccc(Cl)c(Cl)c1,.,119*,.,46
C[C@@H]1CN([C@H](C)CO)C(=O)Cc2cc(NC(=O)Cc3cn(C)c4ccccc34)ccc2O[C@@H]1CN(C)Cc1ccccc1,.,107*,1,24
CC(Sc1nc2ccccc2c(=O)[nH]1)C(=O)Nc1ccc(Cl)cc1 (configuration not stated),-15,-10,-1,5
CC(=O)c1ccc(NC(=O)Cn2cnc3c(sc4nc5c(cc43)COC(C)(C)C5)c2=O)cc1,73*,21,1,-82
C[C@@H]1CN([C@@H](C)CO)C(=O)c2cc(NC(=O)Nc3ccc(C(F)(F)F)cc3)ccc2O[C@@H]1CN(C)Cc1ccc(Cl)c(Cl)c1,.,108*,.,18
FC(F)(F)c1nc2ccc(Cl)cc2[nH]1,.,121*,.,67
O=C(COc1ccc(Br)cc1)Nc1cccc(-c2nc3ncccc3o2)c1,73*,15,9,-46
c1ccc(C2C3=C(CCCC3)SC3=C2CCCC3)cc1,.,98*,.,-10
C=C1CCC2[C@](C)(CO)[C@H](O)CC[C@@]2(C)[C@@H]1C/C=C1/C(=O)OC[C@H]1O (some centres not stated),.,98*,0,28
CN(CC(=O)Nc1ccc(Cl)c(C(F)(F)F)c1)S(=O)(=O)c1ccc(F)cc1,12,5,-15,5
CN1CCc2cc3c(cc2C2OC(O)c4c(ccc5c4OCO5)C21)OCO3 (configuration not stated),10,14,6,6
C[C@H](CO)N1C[C@H](C)[C@@H](CN(C)Cc2ccc(C(F)(F)F)cc2)Oc2ccc(NC(=O)Nc3ccc(C(F)(F)F)cc3)cc2C1=O,6,130*,.,11
COc1ccc(S(=O)(=O)N(C)C[C@@H]2Oc3ccc(NC(=O)Nc4ccc(C(F)(F)F)cc4)cc3C(=O)N([C@H](C)CO)C[C@H]2C)cc1,-47,113*,.,24
O=C(c1ccccc1Cl)n1nc(-c2ccccc2)nc1NCc1ccco1,26,-3,5,-50
COc1cc2ncnc(Nc3ccc(OCc4ccccc4)cc3)c2cc1OC,7,19,1,-8
C[C@@H]1CN([C@H](C)CO)C(=O)Cc2cc(NC(=O)Cc3cn(C)c4ccccc34)ccc2O[C@H]1CN(C)Cc1ccc(C(F)(F)F)cc1,.,133*,7,3
C[C@H](CO)N1C[C@H](C)[C@H](CN(C)Cc2ccccc2)Oc2ccc(NC(=O)Nc3ccc(C(F)(F)F)cc3)cc2C1=O,.,91*,0,14
SMILES,p53 PUMA act,NOMO-1 viab,STK33 inh,MITF inhib
O=C(Nc1ccccc1)Nc1ccccc1,.,36,0,-10
C[C@H]1CN([C@@H](C)CO)C(=O)Cc2cc(NC(=O)Nc3ccc(C(F)(F)F)cc3)ccc2O[C@H]1CN(C)Cc1ccncc1,-51,134*,0,23
C[C@@H]1CN([C@@H](C)CO)C(=O)c2cc(NC(=O)Nc3ccc(C(F)(F)F)cc3)ccc2O[C@@H]1CN(C)Cc1ccc(C(F)(F)F)cc1,.,118*,2,101*
O[C@@H]1[C@@H](O)C=C2CCN3Cc4cc5c(cc4[C@H]1C23)OCO5 (some centres not stated),-90,114*,-5,63
C[C@H](CO)N1C[C@H](C)[C@H](CN(C)Cc2ccc(-c3ccccc3)cc2)Oc2c(NC(=O)c3ccc(-c4nccs4)cc3)cccc2C1=O,.,88*,.,7
Cc1ccc(S(=O)(=O)Nc2ccc3c(c2)C(=O)N([C@@H](C)CO)C[C@@H](C)[C@@H](CN(C)Cc2ccc(Oc4ccccc4)cc2)O3)cc1,.,113*,.,37
C/C(=N\O)c1ccc2c(c1)CCO2,.,17,.,-52
CCc1nc(SCC(=O)Nc2c(Cl)cccc2Cl)c(C#N)c(C(F)(F)F)c1C,3,-1,3,-6
Cn1c(-c2nonc2NC(=O)c2ccccc2Br)nc2ccccc21,1,29,9,15
Cc1cc(=O)c2c(O)c(C)c(O)cc2o1,.,-4,5,4
O=C(NCc1ccco1)c1cncc(Br)c1,-11,4,4,-31
CCn1c(SCC(=O)Nc2ccc([N+](=O)[O-])cc2C)nnc1-c1ccc(Cl)cc1,2,13,3,8
C[C@@H]1CN([C@H](C)CO)C(=O)c2cc(NS(=O)(=O)c3ccc(F)cc3)ccc2O[C@H]1CN(C)Cc1ccc(-c2ccccc2)cc1,11,97*,2,2
C[C@@H]1CN([C@@H](C)CO)C(=O)c2cc(NC(=O)Cc3cn(C)c4ccccc34)ccc2O[C@H]1CN(C)Cc1ccc(Cl)c(Cl)c1,.,97*,4,41
COc1ccc(C(=O)Nc2ccc(C)c(C)c2)cc1,.,23,.,48
COCCOC(=O)N1C(=O)[C@@]2(c3cc(C#CCC(C(=O)OC)C(=O)OC)ccc31)[C@H](c1ccccc1OCCO)N1[C@H](c3ccccc3)[C@H](c3ccccc3)OC(=O)[C@H]1[C@@H]2C(N)=O,.,.,8,.
CCCCCCC[C@@H](O)CC(=O)CCc1ccc(O)c(OC)c1,1,41,-6,2
O=C(c1ccccc1C(=O)N1CCCCC1)N1CCCCC1,.,-3,.,2
COCCNc1ncnc2c1cnn2-c1cccc(C)c1,101*,0,1,-94
C[C@H]1CN([C@@H](C)CO)C(=O)c2cccc(NC(=O)Nc3cccc4ccccc34)c2O[C@H]1CN(C)Cc1ccc(C(F)(F)F)cc1,.,53,.,14
C[C@H](CO)N1C[C@H](C)[C@@H](CN(C)Cc2ccccc2)Oc2c(NC(=O)c3ccc(-c4nccs4)cc3)cccc2C1=O,.,97*,.,21
C[C@@H]1CN([C@@H](C)CO)C(=O)c2cccc(NC(=O)CCCCCC(=O)Nc3ccccc3N)c2O[C@H]1CN(C)Cc1ccc(Oc2ccccc2)cc1,.,141*,.,64
C[C@H]1CN([C@@H](C)CO)C(=O)c2cccc(NC(=O)c3nc4ccccc4s3)c2O[C@@H]1CN(C)Cc1ccc(Cl)c(Cl)c1,.,86*,.,36
CCOC(=O)c1oc(C(=O)OCC)c(O)c1O,.,-9,.,9
